Source: PubChem
Compounds with a hit are over-represented: about 8% of the library has one in this group of screens.
SW480 rerep: induces DNA re-replication in SW480 colon adenocarcinoma cells. Potency, µM (doses to about 46.1 µM), actives largely listed as activators. AID 624297. hit rate 1.8% among 340,000. SW480 DNA re-replication, Hoechst DNA content imaging, 48 h; note: nearly all actives have a fitted effect of over 55% in size
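Cells (250 per well) received 23 nL compound or DMSO by pin tool and were kept 48 hr at 37 C, 5% CO2. Nuclei were then stained with Hoechst for 40 min and scanned for DNA content.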
HT1080-NT tox: kills 2HG-producing HT-1080-NT fibrosarcoma cells | HT-1080-NT fibrosarcoma viability, CellTiter-Glo ATP luminescence, 48 h | Potency, µM (top dose mostly 46.1 µM), actives largely listed as cytotoxic | hit rate 1.6% among 360,000 | AID 686970;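 note: NT is the 2HG producing partner of a matched IDH1 knockdown line; nearly all actives have a fitted effect of over 55% in size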
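Luminescent CellTiter-Glo readout after 48 hours of compound exposure at 37 degrees C defined viability of HT-1080-NT cells. Activity was normalized to DMSO wells and cell-free media wells; concentration-response curves were fitted and assigned curve classes.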
MCF10A rerep: inducers of DNA re-replication in MCF 10A breast cells; AID 624296; MCF 10A DNA re-replication, Hoechst nuclear intensity, 48 h; hit rate 2.9% among 350,000; Potency, µM (series often up to 46.1 µM), actives largely listed as activators; note: nearly all actives have a fitted effect of over 50% in size
KB-3-1 tox: kills parental KB-3-1 adenocarcinoma cells; hit rate 1.4% among 400,000; Potency, µM (titrated, usually from 46.1 µM), hits mostly cytotoxic; KB-3-1 viability, CellTiter-Glo ATP luminescence, 72 h; note: nearly all actives have a fitted effect of over 60% in size
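Parental KB-3-1 viability, qHTS format: 72 h compound exposure, 37 °C; CellTiter-Glo; media-only wells and DMSO plates as controls; concentration-effect fits on corrected data.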
KB-V1 cytotox: KB-V1 MDR subline cytotoxicity | AID 1347076 | KB-V1 MDR cells viability, CellTiter-Glo, 72 h | Potency, µM (series often up to 46.1 µM), hits mostly cytotoxic | hit rate 3.4% among 400,000; note: nearly all actives have a fitted effect of over 60% in size
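Compound-treated KB-V1 multidrug-resistant cells, 72 h, 37 degrees C; viability by CellTiter-Glo. Fitted qHTS curves give the values.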
HT1080 IDH1KD tx: HT-1080 IDH1 knockdown cell toxicity (counter line); HT-1080 IDH1 knockdown viability, ATP luminescence, 48 h; hit rate 2% among 360,000; Potency, µM (highest dose often 46.1 µM), actives largely listed as cytotoxic
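Assay cells: HT-1080 with IDH1 knockdown, 750 per well, RPMI/5% FBS. Exposure: 48 h at 37 °C following 2 h pre-incubation. Read: CellTiter-Glo luminescence; fitted concentration-response, curve class assigned.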
Numbers stand for hits; n = inactive; u = inconclusive; x = no result shown; [ ] = dose if it differs, or a comment. Calls come from the whole dose curve; as a rule, active = well fitted curve in the direction sought with a large enough effect; inconclusive = small, poorly fitted or top-dose-only effect, or another doubt; inactive = no such curve, though single readings can be large; an effect the other way counts as inactive or inconclusive.

SMILES | SW480 rerep | HT1080-NT tox | MCF10A rerep | KB-3-1 tox | KB-V1 cytotox | HT1080 IDH1KD tx
O=C(O)CSc1nnc(-c2ccccc2)c(-c2ccccc2)n1 | n | n | n | n | n | n
O=C(CCN1CCN(C(=O)c2ccccc2)CC1)c1ccc(Br)cc1 | u | u | 16.4µM | n | u | n
COc1ccccc1-c1coc2cc(OC(=O)N3CCOCC3)ccc2c1=O | n | n | u | n | n | n
Nc1c2c(nc3ccccc13)N(C1CCCCC1)CC2 | u | u | 13µM | n | u | n
Cc1cc(NC(=O)CSc2nnc(-c3c[nH]c4ccccc34)n2-c2ccc(Cl)cc2)no1 | u | n | n | n | n | 11.2µM
COc1ccc(C2Nc3ccccc3C(=O)N2c2ccccc2)cc1COc1ccccn1 (configuration not stated) | n | n | n | n | n | n
Cc1cccc(NC(=S)NC2CCN(Cc3ccccc3)CC2)c1C | u | n | n | n | n | n
CSc1ccc(/C=N/n2c(C3CCCCC3)n[nH]c2=S)cc1 | u | u | 16µM | n | n | u
CC(=NNC(=O)c1ccncc1)c1ccc(O)cc1O | u | n | u | u | n | u
CCN(c1ccc(OC)cc1)S(=O)(=O)c1cc(-c2cc(C)no2)ccc1C(C)C | n | n | 10.3µM | u | u | n
CCN(CCCNC(=O)c1nn(-c2ccc(C)cc2)c(=O)c2c1c1ccccc1n2C)c1cccc(C)c1 | x | x | x | n | n | x
O=c1cc(O)c2sc(Nc3ccc(F)cc3)nc2[nH]1 | u | n | 16µM | n | n | n
O=C(C[n+]1cccc(Br)c1)c1ccc2c(c1)CCCC2 | x | x | x | u | n | x
Cc1ccc(N(C(=O)Cn2nnc(-c3ccccc3)n2)C(C(=O)NC2CCCCC2)c2ccccn2)cc1C (configuration not stated) | n | n | u | n | 1.2µM | n
Nc1nonc1C(=O)NCCNCc1c(OCc2ccccc2F)ccc2ccccc12 | u | u | u | u | n | 10µM
COc1cc(OC)nc(NC(=S)NC(=O)c2ccccc2)n1 | n | n | n | n | n | n
CCn1c2ccccc2c2cc(/C=N/n3cnnc3)ccc21 | n | u | n | n | n | n
COc1ccc(S(=O)(=O)Nc2cccc3ccc(O)cc23)cc1 | u | 3.26µM | 20.6µM | 14.6µM | u | 5.17µM
CC(=O)/C(=N\Nc1ccc(Cl)cc1)Sc1nnc(-c2ccccc2)n1-c1ccccc1 | n | u | u | n | u | n
O=C(Nc1ccccc1)c1cccnc1N1CCOCC1 | n | u | n | u | n | n
Cc1cc(C)c(C#N)c(Sc2nc(C)c([N+](=O)[O-])c(C)c2C#N)n1 | x | 16.4µM | x | u | n | 4.61µM
CCOC(=O)Nc1ccc2c(c1)N(C(=O)CN(CC)CC)c1ccccc1CC2 | u | n | n | n | n | n
COc1cc2ccc(=O)oc2c(O)c1OCC=C(C)C | 2.1µM | n | n | n | n | u
C[N+]1(CC(=O)c2ccc(Br)cc2)CCOCC1 | x | x | x | n | n | x
CCSC1=NC2(CCN(C(=O)NC3CCCCC3)CC2)N=C1c1ccc(C)c(C)c1 | x | x | x | u | n | x
SMILES | SW480 rerep | HT1080-NT tox | MCF10A rerep | KB-3-1 tox | KB-V1 cytotox | HT1080 IDH1KD tx
O=S(=O)(NCCNS(=O)(=O)c1ccc(F)cc1)c1ccc(F)cc1 | n | n | n | n | n | n
CCCN(Cc1cccs1)C(=O)Nc1cc(C)ccc1OC | x | x | x | n | n | x
COc1cc(NC(=O)CCl)ccc(=O)c1 | x | 21µM | x | n | u | 23µM
Cc1nn(Cc2c(F)c(F)c(F)c(F)c2F)c(C)c1NC(=O)c1c(-c2ccccc2)nn(-c2ccccc2)c1C | n | u | 23µM | n | n | u
N#Cc1ccc(-c2ccc3c(c2)OCO3)nc1SCC(=O)OCc1ccccc1 | n | n | n | n | n | n
O=C(N/N=C/c1ccccc1)NC1CCCCC1 | n | n | n | n | 16.4µM | n
CCOC(=O)c1c(NC(=O)c2ccco2)sc(C(=O)N2CCCC2)c1C | n | n | n | n | 2.3µM | n
CCc1c(C)nc(Nc2nc(C)c3cc(OC)ccc3n2)[nH]c1=O | n | n | u | n | u | n
CCOc1ccc(-c2nnc(SCC(=O)Nc3cc(C)ccc3OC)o2)cc1 | x | x | x | n | n | x
CC(O)(CS(=O)(=O)Cc1ccccc1)C(=O)Nc1ccc(C(F)(F)F)cc1 (configuration not stated) | n | n | n | n | 21µM | u
CCCOc1cccc(-c2nn(-c3ccccc3)cc2/C=C(\C#N)C(=O)NCCCn2ccnc2)c1 | u | n | u | n | 18.4µM | n
Fc1ccc(Nc2nc(N3CCOCC3)nc(N3CCOCC3)n2)cc1Cl | 18µM | n | n | n | n | n
COCCNC(=S)NCCc1ccc(Cl)cc1Cl | 16µM | n | n | n | n | n
Cn1cnc([N+](=O)[O-])c1Oc1ccc2ccccc2c1 | 6.5µM | n | 4.1µM | u | u | u
CCn1c2ccccc2c2cc(NC(=O)c3ccc([N+](=O)[O-])cc3)ccc21 | n | n | n | u | n | n
COc1cccc2sc(N(CCCN(C)C)C(=O)c3ccc(S(=O)(=O)N4CCCc5ccccc54)cc3)nc12 | u | 18.4µM | u | u | u | u
Cn1c(=O)c2c(nc(Cl)n2CCOc2ccccc2)n(C)c1=O | 9.2µM | n | n | n | n | n
CC1(C)Cc2c(c(-c3ccco3)nc3sc4c(NCCN5CCOCC5)ncnc4c23)CO1 | n | 23µM | u | n | n | 16µM
COc1ccc(Nc2oc(-c3ccc(COc4ccc(OC)cc4)o3)nc2C#N)cc1 | x | x | x | n | n | x
O=C(NCc1ccc(Cl)cc1)C1CCN(S(=O)(=O)c2ccc3c(c2)CCCN3C(=O)C2CCC2)CC1 | x | x | x | u | n | x
CCC(=O)N1CCc2cc(S(=O)(=O)NC(C(=O)NCCc3ccccc3)C(C)C)ccc21 (configuration not stated) | x | x | x | n | n | x
CCOCCCn1c(=N)c(S(=O)(=O)c2ccc(C)cc2)cc2c(=O)n3ccccc3nc21 | x | x | x | n | u | x
CCc1ccc(/C=C/C(=O)c2c(C)cc(C)[nH]c2=O)cc1 | u | 14.6µM | 18.4µM | 23.1µM | u | 23.1µM
CCN1CCc2c(sc(NC(=O)Nc3ccc(Cl)c(Cl)c3)c2C(N)=O)C1 | 14.6µM | n | 9.2µM | n | n | n
Cc1cc(C)c2oc(-c3cccc(NC(=O)c4cc5ccccc5o4)c3)nc2c1 | x | x | x | n | n | x
SMILES | SW480 rerep | HT1080-NT tox | MCF10A rerep | KB-3-1 tox | KB-V1 cytotox | HT1080 IDH1KD tx
Cn1nc(CC(=O)Nc2ccc3c(c2)CCC3)c2ccccc2c1=O | n | n | n | n | n | 2.91µM
CCC(C)(C)NC(=O)C(c1cccn1C)N(Cc1ccccc1)C(=O)Cn1nnc2ccccc21 (configuration not stated) | n | n | n | n | 2.59µM | n
Cc1ccc(-c2nnn(CC(=O)N(c3cccc(F)c3)C(C(=O)NC3CCCC3)c3ccco3)n2)o1 (configuration not stated) | n | u | n | n | n | 2.8µM
Cc1ccc(NC(=S)NC(=O)c2ccc(F)cc2)cc1S(=O)(=O)Nc1cccc(Cl)c1 | 3.7µM | 6.5µM | 2.6µM | 5.2µM | 7.3µM | 2.9µM
COc1ccc(OCCCC(=O)Nc2ccc(S(=O)(=O)N3CCOCC3)cc2)cc1 | n | n | n | n | n | n
CCOC(=O)c1sc(-c2cccc(C(F)(F)F)c2)nc1O | u | n | u | u | n | n
